This is part of a sample that, as a whole, favours compounds with a hit. Of some 83,000 tested, about 20% had one in any assay.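 Negative percent growth values reflect cell death: -40 means 40% of the cells present at the start died, and -100 means all died.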 A number with no mark means an inactive call. Activity calls are given as the source filed them. The calls were made as follows: active = growth percent below 10; inactive = the rest.
Key:
Assay in all cases: NCI-60 one-dose screen, 48 h (100 = growth as untreated, 0 = no growth, -100 = all killed)
Details in all cases: 10 µM
T-47D breast = system: T-47D breast
BT-549 breast = system: BT-549 breast
MDA-MB-435 melanoma = system: MDA-MB-435 melanoma
MCF7 breast = system: MCF7 breast
HCT-116 colon = system: HCT-116 colon
HCC-2998 colon = system: HCC-2998 colon
KM12 colon = system: KM12 colon
MDA-MB-468 breast = system: MDA-MB-468 breast
SW-620 colon = system: SW-620 colon

| Compound | growth (T-47D breast) | growth (BT-549 breast) | growth (MDA-MB-435 melanoma) | growth (MCF7 breast) | growth (HCT-116 colon) | growth (HCC-2998 colon) | growth (KM12 colon) | growth (MDA-MB-468 breast) | growth (SW-620 colon) |
| --- | --- | --- | --- | --- | --- | --- | --- | --- | --- |
| O=C(c1ccccc1)n1ccc(-c2cc3cc(Br)ccc3oc2=O)n1 | 1.35% (active) | 39.2% | 48.9% | -8.53% (active) | 16% | 17% | 27.9% | -25.9% (active) |  |
| COc1cccc(C(N)=Nc2ccc(OCCCCCCn3cncn3)cc2)c1 | 46.1% | 20.5% |  | 19.2% |  | 18.5% | 18.6% | 17.5% | 38.1% |
| O=C(Cc1ccc2c(c1)CN(C1CCC(=O)NC1=O)C2=O)NCCc1ccccc1 (stereo unspecified) | 1.71% (active) | -37.2% (active) | 35% | 18.9% | 70.8% | -11.4% (active) | 6.24% (active) | -46.1% (active) |  |
| COc1ccc(N(C)c2cc(C#N)nc3ccccc23)cc1/C=C/C(=O)NO | -10.8% (active) |  | -70.5% (active) | -20.8% (active) | -9.52% (active) | -94.8% (active) | -37.1% (active) | -86.1% (active) | -37.5% (active) |
| CC1(C)CC[C@]2(C(=O)Nc3ccccc3)CC[C@]3(C)C(=CC[C@@H]4[C@@]5(C)CC[C@H](N)C(C)(C)[C@@H]5CC[C@]43C)[C@H]2C1 | 81.5% |  | 59.1% | -73.8% (active) | -99.5% (active) | -64.3% (active) |  | 1.83% (active) | 8.55% (active) |
| C=CCn1c(SCC(=O)Nc2ccc(C(=O)/C=C/c3ccccc3)cc2)nnc1-c1c[nH]c2ccccc12 | 20.8% |  | -13.5% (active) | -67.7% (active) | -52.4% (active) | -69.4% (active) | 6.81% (active) | -7.8% (active) | -28.2% (active) |
| O=C(Nc1ccccc1)Nc1nc2ccccc2s1 | 25.5% |  | 97.2% | 21.4% | 85.9% | 85% | 90.1% | -1.66% (active) | 111% |
| COc1ccc(/C(C)=N/N=C2C(=O)N(C)c3ccc(Br)cc32)cc1S(N)(=O)=O | 52.6% |  | 95.9% | 57.8% | 74.4% | 98.3% | 97.8% | 70.2% | 85.7% |
| COc1ccc(C(C)=C(c2ccc(OCCCN(C)C)cc2)c2ccc(OCCCN(C)C)cc2)cc1 | -76.2% (active) |  | -99.9% (active) | -69.5% (active) | -72.1% (active) | -91.6% (active) | -85.5% (active) | -88% (active) | -59.4% (active) |
| CC(=O)c1cc(C(=O)N2c3ccccc3Sc3ccccc32)n2ccc(C)cc12 | 20.8% |  | 28% | 26.5% | 7.08% (active) | 32.7% | 28.3% | 3.44% (active) | 25.6% |
| C=C[C@@]12CN3CC[C@]1(O)[C@@](C(=O)OC)(CO2)c1[nH]c2ccccc2c1C3 | 40.8% |  | 32.7% | 42.6% | 57.9% | 89.4% | 78% | -8.94% (active) | 55% |
| CC1(C)CC[C@]2(C(=O)O)CC[C@]3(C)C(=CC[C@@H]4[C@@]5(C)C/C(=C/c6ccncc6)[C@H](O)C(C)(C)[C@@H]5CC[C@]43C)[C@@H]2C1 | 43.6% |  | 54.8% | 24.4% | 26% | 49.1% | 21.1% | 5.27% (active) | 34.6% |
| COc1cc(C2CC(c3ccc(C)cc3)=Nc3c(N)nc(N)nc3N2)ccc1Oc1nc(Nc2ccc(F)cc2)nc(N(C)C)n1 (stereo unspecified) | 64.5% |  | 63.2% | 5.19% (active) | 6.7% (active) | 29.9% | 52% | 15.6% | 58.8% |
| Cc1cc2c(c(O)c1Br)-c1ncoc1C(=O)[C@]1(C)CC[C@H](C(C)C)[C@H]21 | 20.6% |  | 5.72% (active) | 10.1% | 31.1% | 38.2% | 20% | 20.3% | 22.8% |
| CCOC(=O)N/C(=C1/OCCN1C)[P+](c1ccccc1)(c1ccccc1)c1ccccc1 | 65.9% |  | 51.5% | 41.7% | 75.1% | 60.4% | 51.3% | -11.4% (active) | 89.1% |
| C#Cc1ccc(S(=O)(=O)Nc2cccc(-c3csc(NC(C)=O)n3)c2)cc1 | 42.8% |  | 51.5% | 64.5% | 77.9% | 91.3% | 69.4% | 37.9% | 95.2% |
| O=C(NO)c1ccc(CN2CCN(c3nc(-c4ccccc4)c4ccccc4n3)CC2)cc1 | 8.88% (active) |  | 27.8% | 9.79% (active) | 18.9% | 12.6% | 18.7% | -14.2% (active) | 15.6% |
| O=C(c1ccc(Cl)cc1)C1[C@H](c2ccccc2Br)[C@@H](c2ccccc2)NC12C(=O)Nc1ccc(Br)cc12 (stereo partly specified) | 21.3% |  | -39.7% (active) | -2.68% (active) | 3.99% (active) | -13.2% (active) | 11.8% | -39.8% (active) | 7.29% (active) |
| O=C(CNc1nc(-c2ccccc2)cs1)Nc1ccc(Br)cc1 | -51.4% (active) |  | -1.09% (active) | -82.2% (active) | -44.9% (active) | -98.1% (active) | -68.3% (active) | -84.1% (active) | -64.6% (active) |
| O=C(N/N=C/c1ccc(-c2cccc([N+](=O)[O-])c2)o1)c1[nH]c2ccc(Br)cc2c1-c1ccccc1 | 75.9% |  | 16.6% | 1.16% (active) | -53.2% (active) | 15% | 7.57% (active) | -3.87% (active) | 15.5% |
| OCCCNc1oc(-c2ccccc2)nc1[P+](c1ccccc1)(c1ccccc1)c1ccccc1 | 7.19% (active) |  | 6.46% (active) | 0.534% (active) | 7.82% (active) | 2.5% (active) | -45.9% (active) | -41.3% (active) | 11.5% |
| O=C(COc1ccc(NC(=O)Nc2ccc(Cl)cc2)cc1)N=Nc1c(O)[nH]c2ccc([N+](=O)[O-])cc12 | 7.65% (active) |  | 17% | -36.4% (active) | -37.8% (active) | 26.3% | -46.6% (active) | -54.6% (active) | 19.9% |
| COc1ccc(Nc2nc(N)n(Cc3cccc(Br)c3)n2)cc1 | 13.4% |  | -18.2% (active) | 1.86% (active) | 12% | -13.1% (active) | 1.74% (active) | -12.3% (active) | 18.3% |
| C=CC(=O)Nc1nc(-c2cccc(NS(=O)(=O)c3cccc4c(N(C)C)cccc34)c2)cs1 | 0.269% (active) |  | -92.4% (active) | -82.1% (active) | -90.3% (active) | -88.1% (active) | -44% (active) | -87.8% (active) | -80.6% (active) |
| CC[C@@]1(O)C(=O)OCc2c1cc1n(c2=O)Cc2c-1nc1cc(F)c(C)c3c1c2[C@@H](N)CC3 | -3.93% (active) |  | -41.9% (active) | 8.66% (active) | 0.118% (active) | -45.4% (active) |  | -77.2% (active) | 8.5% (active) |
| CN1CCN(c2ccc(C(=O)/C=C/c3ccc(C#N)cc3)cc2)CC1 | 87.4% |  | 28.1% | 6.57% (active) | 18% | 47% | 46.8% | 26.5% | 35.5% |
| CNC(=O)c1cc(-c2ccc(NC(=O)Nc3ccc(C)cc3)cc2)nc2cccnc12 | 89.6% |  | 109% | 45.6% | 89.7% | 121% | 102% | -14.3% (active) | 104% |
| Cc1nn(-c2ccccc2)c2ncn(CC(=O)N/N=C/c3c[nH]c4ccccc34)c(=O)c12 | 83.2% |  | 94.9% | 68.7% | 82.5% | 114% | 92.4% | 102% | 95.4% |

From PubChem BioAssay (NCI)
